3T3 cytotox – kills NIH 3T3 cells | AID 1345082 | actives 4.3% (n = 94,000) | Potency, µM (titrated, usually from 96.7 µM), inactives show at the highest dose activity change, negative = cytotoxicity, actives largely listed as inhibitors | NIH 3T3 viability, CellTiter-Glo ATP luminescence, 48-72 h; further: on the % scale 0 is the no-effect control and ±100 the full control effect; nearly all actives have a fitted effect of over 55% in size
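Cytotoxicity was measured by CellTiter-Glo ATP luminescence after 48 or 72 h compound exposure at 37 °C. Mouse NIH 3T3 fibroblasts were seeded at 400 cells/well and dosed by 23 nL pin transfer.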
NPR1 antag – human Npr1 receptor antagonism. HEK293 hNpr1 GloSensor cGMP, ANP-stimulated luminescence. P16066. Potency, µM (top dose mostly 46.3 µM), inactives show at the top dose activity change, negative = inhibition, actives largely listed as inhibitors. actives 1.6% (n = 76,000); calls by dose curve; further: on the % scale 0 is the no-effect control and ±100 the full control effect; nearly all actives have a fitted effect of over 60% in size
Target sequence (P16066 whole entry, looked up): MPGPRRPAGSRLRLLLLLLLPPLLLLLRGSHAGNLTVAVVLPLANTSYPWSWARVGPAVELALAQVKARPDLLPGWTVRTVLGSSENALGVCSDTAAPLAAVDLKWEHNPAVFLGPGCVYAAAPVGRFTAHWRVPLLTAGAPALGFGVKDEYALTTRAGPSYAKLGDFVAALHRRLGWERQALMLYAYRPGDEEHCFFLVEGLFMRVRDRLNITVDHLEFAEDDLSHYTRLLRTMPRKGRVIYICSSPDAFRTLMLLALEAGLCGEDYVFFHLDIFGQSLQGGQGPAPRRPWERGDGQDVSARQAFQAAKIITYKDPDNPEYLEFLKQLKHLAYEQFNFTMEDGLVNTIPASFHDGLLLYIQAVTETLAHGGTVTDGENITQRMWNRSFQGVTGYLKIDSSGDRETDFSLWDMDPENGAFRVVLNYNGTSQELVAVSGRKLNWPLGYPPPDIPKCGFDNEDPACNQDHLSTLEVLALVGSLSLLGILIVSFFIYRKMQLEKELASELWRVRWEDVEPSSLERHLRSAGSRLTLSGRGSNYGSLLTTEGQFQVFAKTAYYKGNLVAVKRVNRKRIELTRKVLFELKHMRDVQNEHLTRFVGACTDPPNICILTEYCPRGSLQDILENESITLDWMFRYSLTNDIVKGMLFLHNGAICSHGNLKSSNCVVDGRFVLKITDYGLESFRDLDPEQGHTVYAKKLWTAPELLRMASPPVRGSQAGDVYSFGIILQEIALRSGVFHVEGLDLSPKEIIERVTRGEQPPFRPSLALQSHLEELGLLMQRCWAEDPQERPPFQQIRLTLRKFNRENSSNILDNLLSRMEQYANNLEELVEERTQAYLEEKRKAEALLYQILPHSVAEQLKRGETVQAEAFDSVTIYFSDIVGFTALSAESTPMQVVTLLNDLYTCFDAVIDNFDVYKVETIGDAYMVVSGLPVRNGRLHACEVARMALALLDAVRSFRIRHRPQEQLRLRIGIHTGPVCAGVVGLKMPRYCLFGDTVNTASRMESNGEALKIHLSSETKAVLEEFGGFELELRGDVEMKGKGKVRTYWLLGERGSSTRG
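HEK293 cells stably expressing human Npr1 and cGMP GloSensor pGS-40F, loaded 2 h with 2% GloSensor reagent, given compound 30 min at room temperature. Luminescence read before and 20 min after 0.1 nM hNppA.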
Luciferase inh – inhibitors of firefly (Photinus pyralis) luciferase; P08659; purified P. pyralis luciferase, luminescence, biochemical; Potency, µM (highest dose often 115 µM), most hits filed as inhibitors; actives 2.5% (n = 76,000); further: on the % scale 0 is the no-effect control and ±100 the full control effect; nearly all actives have a fitted effect of over 65% in size
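Purified P. pyralis luciferase (10nM final) in 50mM Tris acetate pH 7.5, 10mM Mg acetate, 0.01% Tween-20, 0.05% BSA with 10uM D-luciferin and 10uM ATP. Compounds titrated qHTS. Luminescence imaged on CCD.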
HEK cytotox – HEK 293 cell cytotoxicity; HEK 293 viability, ATP luminescence (CellTiter-Glo), 48-72 h; Potency, µM (doses to about 115 µM), inactives show top-dose activity change, negative = cytotoxicity, most hits filed as inhibitors; actives 6.6% (n = 94,000); AID 1345083; further: on the % scale 0 is the no-effect control and ±100 the full control effect; nearly all actives have a fitted effect of over 60% in size
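250 HEK 293 cells/well; compound by pintool; incubated 48 or 72 hr at 37 degree Celsius; CellTiter-Glo added, 10 min RT, luminescence imaged.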
NPR1 antag cnf – hNpr1 antagonism, confirmation assay | Potency, µM (doses to about 57.6 µM), for the others: at the top dose activity change, negative = inhibition, hits mostly inhibitors | actives 76% (n = 1,400) | HEK293 hNpr1 cGMP GloSensor luminescence, ANP-stimulated | shares compounds with NPR1 antag; calls by dose curve; further: nearly all actives have a fitted effect of over 70% in size
Npr2 selectivity – hNpr2 antagonism, selectivity versus Npr1 | Potency, µM (highest dose often 57.6 µM), inactives show top-dose activity change, negative = inhibition, actives largely listed as inhibitors | HEK293 hNpr2 GloSensor cGMP luminescence, CNP-stimulated | actives 67% (n = 1,400) | AID 1347046 | shares compounds with NPR1 antag; calls by dose curve; further: nearly all actives have a fitted effect of over 70% in size
FLuc counter – FLuc enzyme inhibition, Npr1 counter-screen. shares compounds with NPR1 antag. purified FLuc enzyme, luminescence, Km substrate. Potency, µM (titrated, usually from 57.6 µM), for the others: at the top dose activity change, negative = inhibition, hits mostly inhibitors. actives 0.7% (n = 1,400). AID 1347047; further: series mostly up to about 58 µM; 0% is about no effect
GloSensor cGMP – control cell line activity, Npr1 antagonist counter-screen. actives 69% (n = 1,400). Potency, µM (highest dose often 57.6 µM), without a hit: at the top dose activity change, negative = inhibition, usual class: inhibitors. shares compounds with NPR1 antag. HEK293 GloSensor cGMP, SNP-stimulated, luminescence. AID 1347051; calls by dose curve; further: on the % scale 0 is the no-effect control and ±100 the full control effect; nearly all actives have a fitted effect of over 70% in size
The depositor's hits bear a star; i = inactive; ? = inconclusive; / = no result given; [ ] = dose if it differs, or a comment. Rows were chosen to be rich in hits. Some 11% of all compounds tested hit in one or more screens of this group. Unless noted, the call rests on the fitted dose curve; in most records, active means well fitted curve in the direction sought with a large enough effect; inconclusive means small, poorly fitted or top-dose-only effect, or another doubt; inactive means no such curve, though single readings can be large; an effect the other way counts as inactive or inconclusive. Potency means the concentration at half of the fitted maximal effect.

SMILES	3T3 cytotox	NPR1 antag	Luciferase inh	HEK cytotox	NPR1 antag cnf	Npr2 selectivity	FLuc counter	GloSensor cGMP
C=CCNC(=O)[C@@H]1Cc2cn(CC#CC)c3cccc(c23)[C@H](CC(C)C)N1	?	0%[70.6 µM]	i	?	/	/	/	/
O=C(CCC1CCCC1)N1CCC(Cc2nc(C3CCOCC3)no2)CC1	?	10µM*	i	?	12µM*	17µM*	5%	12µM*
F[C@@H]1CN(Cc2ccc(C(F)(F)F)cc2)C[C@@H]1OCc1nc2ccccc2[nH]1	?	28µM*	i	79µM*	40µM*	40µM*	-2%[86.2 µM]	40µM*
CC1(C)[C@H](Cc2cc(COc3ccccc3)on2)C[C@@H]1NC(=O)c1cccs1	40µM*	40µM*	i	?	35µM*	40µM*	-2%[86.2 µM]	31µM*
O=C(c1cc(Cl)ccc1F)N1CCC(Cc2nc(-c3ccc(F)cc3)no2)CC1	?	3.2µM*	i	?	4.3µM*	5.4µM*	4%	4.3µM*
Cc1ccc(C2Cn3cnc(C(=O)N4CCC(C(=O)NCCc5ccccc5)CC4)c3CO2)cc1 (stereo not drawn)	0%	4%	?	-3%	/	/	/	/
Cc1cc(=O)n(CC(=O)Nc2cccc(Cl)c2)c(N(C)Cc2ccccc2)n1	?	?	i	?	/	/	/	/
O=C(c1cccc(Cl)c1)N1CCN(C(=O)c2nnn3c2COC(c2ccc(F)cc2)C3)CC1 (stereo not drawn)	?	13µM*	i	?	24µM*	24µM*	0%	24µM*
CC1(C)[C@H](Cc2cc(CN3CCCCC3)on2)C[C@@H]1NC(=O)c1ccco1	?	3%[70.6 µM]	i	?	/	/	/	/
COc1ccc(CCC(=O)N2CCCC(n3cc(-c4nc(-c5ccccc5)no4)nn3)C2)cc1 (stereo not drawn)	?	13µM*	?	?	24µM*	24µM*	12µM*	24µM*
O=C(NC1CCN(Cc2ccccc2)CC1)c1cc2n(n1)CC(c1ccc(Cl)cc1)OC2 (stereo not drawn)	?	10µM*	i	?	19µM*	17µM*	4%	12µM*
CN(C)c1cccc(-c2cc3c(cn2)CN(Cc2cccnc2)CCN3)c1	?	-24%[70.6 µM]	?	?	/	/	/	/
O=C(c1ccccc1)N1CCN(C(=O)c2cccc(-c3ccccn3)c2)CC1	-12%	/	/	-11%	/	/	/	/
N#Cc1cccc(CN[C@H]2CO[C@H]3[C@@H]2OC[C@H]3OC(=O)Nc2ccc(Oc3ccccc3)cc2)c1	?	18µM*	i	?	22µM*	22µM*	-9%	19µM*
O=C(c1ccc(Cl)cc1)N1CCNc2cnc(Nc3ccccc3)nc2C1	?	32µM*	i	?	35µM*	35µM*	-2%[86.2 µM]	35µM*
Cc1cnc(C(=O)NC2C[C@H]3CC[C@@H](C2)N3C(=O)C2CCCCCC2)cn1 (stereo partly drawn)	-21%	8%	i	?	/	/	/	/
CCN1C(=O)CCc2cc(NC(=O)c3cncc(Br)c3)ccc21	-22%	1%	i	?	/	/	/	/
CCOc1ccc(CN2CCN(c3nc4ccccc4o3)CC2CCO)cc1 (stereo not drawn)	-17%	14µM*	i	35µM*	22µM*	24µM*	-2%	22µM*
CCN1C(=O)Cc2ccccc2C1C(=O)NCc1ccccc1Br (stereo not drawn)	-6%	-23%	i	-19%	-29%	?	-14%	-9%
CCc1ccc(NC(=O)C2CCN(c3cc(C(F)(F)F)ncn3)CC2)cc1	?	7.9µM*	i	?	11µM*	11µM*	-1%	9.7µM*
COc1ccccc1-c1nc2cnccn2c1NCCC(=O)Nc1ccc(C)cc1C	-2%	2%	i	6%	/	/	/	/
COc1cccc(-c2cc(C3CCN(C(=O)Nc4ccc(OC)cc4OC)CC3)[nH]n2)c1	?	-4%	i	?	/	/	/	/
CC(C)C[C@@H]1N[C@H](C(=O)O)Cc2cn(CC3CC3)c3cccc1c23	?	?	i	?	/	/	/	/
O=C1COc2ccc(-c3ccoc3)nc2CN1Cc1ccccc1	?	?	i	?	?	?	-3%[86.2 µM]	?
Cc1cnc(-c2ccccc2)n1C1CCN(C(=O)Nc2ccccc2F)CC1	-18%	-5%	i	-25%	/	/	/	/
SMILES	3T3 cytotox	NPR1 antag	Luciferase inh	HEK cytotox	NPR1 antag cnf	Npr2 selectivity	FLuc counter	GloSensor cGMP
O=C1Nc2ccccc2OCC12CCN(Cc1cccnc1)CC2	-13%[138 µM]	9%[70.6 µM]	i	-22%[172 µM]	/	/	/	/
CC1=C(C(=O)OC(C)C)C(c2ccccc2Cl)N2C(CC(=O)N3CCCC3)=CSC2=N1 (stereo not drawn)	-14%	13µM*	i	?	24µM*	22µM*	-2%	?
O=C1COc2ccc(-c3ccoc3)nc2CN1Cc1ccc(C(F)(F)F)cc1	79µM*	35µM*	i	?	35µM*	35µM*	-1%[86.2 µM]	35µM*
COc1cc(OC)cc(C(=O)N2CCCN(c3cc(-c4ccc(F)cc4)[nH]n3)CC2)c1	-27%	-6%	i	?	/	/	/	/
Cc1ccc(S(=O)(=O)N2CCc3c(C(=O)NCC(C)C)cccc32)cc1	?	?	i	?	?	?	0%	?
COc1ccc(-c2ccc3c(c2)C(=O)N2CC[C@H](NC(=O)c4cccs4)[C@H]2C(=O)N3)c(OC)c1	-27%	-18%	?	?	/	/	/	/
O=C(NCCCc1ccccc1)C1CCN(c2cc(C(F)(F)F)ncn2)CC1	?	11µM*	i	?	22µM*	19µM*	-1%	11µM*
COc1ccc(-c2cc(C[C@H]3CNCC[C@H]3CC(=O)NCc3ccc(OC)c(OC)c3)no2)cc1	?	1%	i	-29%	/	/	/	/
O=C(C1CC1)N1CC(Oc2ccc(-c3noc(C4CCOCC4)n3)cc2)C1	?	10µM*	i	?	9.7µM*	11µM*	-11%	9.7µM*
O=C(c1ccc(F)c(Cl)c1)N1CCN(C(=O)c2nnn3c2COC(c2ccccc2)C3)CC1 (stereo not drawn)	?	13µM*	i	?	22µM*	24µM*	1%	22µM*

Source: PubChem BioAssay (National Center for Advancing Translational Sciences (NCATS))
